CYP2C19 inh – human CYP2C19 inhibition; P33261; CYP2C19 Supersomes, luciferin-H EGE luminescence, 30 min; inhibition, % at 5 µM; 96,000 compounds, 21% hits; AID 778;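 active = CYP2C19 inhibition above a set limit at 5 µM in the primary screen, cut at about 50% in these data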
Target sequence (P33261 whole entry, looked up): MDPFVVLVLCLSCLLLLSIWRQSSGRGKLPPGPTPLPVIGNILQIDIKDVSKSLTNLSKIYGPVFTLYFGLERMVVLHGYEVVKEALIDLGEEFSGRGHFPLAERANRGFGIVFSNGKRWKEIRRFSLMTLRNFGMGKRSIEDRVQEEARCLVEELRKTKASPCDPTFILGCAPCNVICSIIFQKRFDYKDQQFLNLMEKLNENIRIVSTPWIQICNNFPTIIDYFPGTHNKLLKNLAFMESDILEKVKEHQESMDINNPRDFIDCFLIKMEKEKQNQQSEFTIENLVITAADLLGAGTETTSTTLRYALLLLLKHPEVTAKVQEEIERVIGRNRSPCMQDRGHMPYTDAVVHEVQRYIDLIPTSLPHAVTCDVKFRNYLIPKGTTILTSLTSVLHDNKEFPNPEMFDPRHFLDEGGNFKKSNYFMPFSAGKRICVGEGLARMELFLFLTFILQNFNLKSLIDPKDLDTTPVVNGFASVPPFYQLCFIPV
PostGolgi yeast – growth inhibition of a yeast mutant, post-Golgi transport screen; post-Golgi transport phenotypic cell assay; inhibition, % at 10 µM; 98,000 compounds, 0.9% hits; AID 739;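 note: yeast cells grown in 1536-well plates; yeast grown about 18 h at 30C before absorbance read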
CYP2C9 act – CYP2C9 (human) activation | activation factor at 5 µM | 96,000 compounds, 1.4% hits | AID 1024 | recombinant CYP2C9, luciferin-H conversion, luminescence; active compounds read high; factor 1 = untreated enzyme, 0 = blocked;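 active = activation factor of 2 or more for CYP2C9 at a 5 µM dose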
CYP2C9 inhib – human CYP2C9 inhibition; inhibition, % at 5 µM; CYP2C9 Supersomes, luciferin-H conversion, luminescence; AID 777; P11712; 96,000 compounds, 20% hits;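 active = blocking of liver enzyme CYP2C9 beyond about 50% at 5 µM, limit read from the data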
PostGolgi ctrl – yeast control strain growth, post-Golgi counter-screen; efflux-deficient yeast background strain, growth absorbance A615, 16 h; inhibition, % at 10 µM; 98,000 compounds, 5% hits
CYP2C19 activ – cytochrome P450 2C19 (human) activation; P33261; recombinant CYP2C19, luciferin-H EGE luminescence; active compounds read high; 0 = fully inhibited enzyme, 1 = untreated enzyme; activation factor at 5 µM; 96,000 tested, under 10 active;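 active = activation factor of at least 2 at 5 µM in the primary screen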
A number is an active result; – = inactive; · = no result given. Rows were chosen to be rich in hits. Some 32% of all compounds tested hit in one or more screens of this group. Cut-off read from the data, not from the text of the source, unless noted: active = inhibition above about 30%; inactive = the rest.

SMILES	CYP2C19 inh	PostGolgi yeast	CYP2C9 act	CYP2C9 inhib	PostGolgi ctrl	CYP2C19 activ
[O-]/[N+](=C/c1ccc(F)cc1)c1ccc(Cl)cc1	–	–	–	–	–	–
Cc1ccc(C2N(c3ccc(Cl)c(Cl)c3)C(=O)C3CCCN32)o1 (stereo not given)	–	40	–	–	–	–
O=C(CSc1nc(-c2ccccc2)c(-c2ccccc2)[nH]1)Nc1nccs1	–	–	–	–	–	–
Cc1sc2nc(SCc3nc4ccccc4[nH]3)n(Cc3ccco3)c(=O)c2c1C	–	–	–	78.1	–	–
Cc1cc(C)c2nc(SCC(=O)N3CCCCC3)c(C#N)cc2c1	–	–	–	–	–	–
Cc1nc2nc(-c3ccccc3)cc(=O)n2[nH]1	–	–	–	–	–	–
Cc1noc(C)c1COC(=O)c1ccc2c(c1)S(=O)(=O)c1ccccc1C2=O	–	–	–	–	–	–
CCOc1ccc(OCC)c(NC(=O)Nc2ccc3c(c2)N(C)C(=O)CS3)c1	58	–	–	–	–	–
CC(=O)Nc1ccccc1-c1nnc(SCc2ccccc2Cl)[nH]c1=O	–	–	–	99	–	–
COC(=O)c1ccc2c(=O)n(CC3CCCO3)c(SCC(=O)Nc3ccccc3OC)nc2c1 (stereo not given)	–	–	–	–	33	–
O=C(Cn1cccc1)Nc1ccc(OC(F)(F)F)cc1	51	–	–	–	–	–
CN(CCOCCOc1ccc2ccccc2c1)Cc1ccccc1	–	–	–	–	–	–
Cc1cc(Cl)ccc1OCCCC(=O)NC1CCN(C)CC1	–	–	–	–	–	–
O=C(ONC1=NCCCCC1)c1c(F)cccc1F	91	–	–	–	–	–
COc1ccc(NC(=O)C2CCN(S(=O)(=O)c3cccc4cccnc34)CC2)cc1OC	·	–	·	·	–	·
CCCN(CCC)CCNC(=O)C1c2ccccc2C(=O)N(CCOC)C1c1ccc(F)cc1 (stereo not given)	–	–	–	–	–	–
COC(=O)C1=C(C)N(C)C(C)=C(C(=O)OC)C1c1ccc(F)c(Br)c1	65	–	–	94	53	–
O=C(c1ccc(Cn2c(=O)[nH]c3ccccc3c2=O)cc1)N1CCN(c2ccc(Cl)cc2)CC1	–	–	–	–	–	–
N#CC1=C(SCc2ccccc2)NC(=O)CC1c1ccco1 (stereo not given)	–	–	–	71.3	–	–
Cc1ccc(C(c2nnnn2CC2CCCO2)N2CCN(c3cccc(C)c3C)CC2)cc1 (stereo not given)	–	–	–	70	–	–
CCCCNC(=O)c1ccc(S(=O)(=O)c2ccc(Cl)cc2)c(NC(C)=O)c1	–	–	–	–	–	–
c1ccc(CSc2nnnn2-c2ccccc2)cc1	71	–	–	–	–	–
CCOc1cc(S(=O)(=O)NC2CCCCCC2)ccc1F	–	–	–	–	40	–
CCCC(=O)N(Cc1cc2ccccc2[nH]c1=O)c1ccccc1OC	65	–	–	87	–	–
Cc1cccc(S(=O)(=O)N2CN(Cc3ccco3)c3nc4ccccc4nc32)c1	79	–	–	61	–	–
SMILES	CYP2C19 inh	PostGolgi yeast	CYP2C9 act	CYP2C9 inhib	PostGolgi ctrl	CYP2C19 activ
CCC1(C)Cc2ccccc2-c2nc(NCCO)n(-c3ccc(C)cc3)c(=O)c21 (stereo not given)	67	–	–	–	35	–
CCCCCC(=O)Nc1nc(C)c(-c2csc(Nc3cc(OC)ccc3OC)n2)s1	–	–	–	55	–	–
Cc1ccc(-c2nc(NC(=O)CSc3nnnn3-c3ccccc3)ns2)cc1	–	–	–	–	48	–
CCC(C)c1ccc(NC(=O)COC(=O)C2=COCCO2)cc1 (stereo not given)	–	–	–	–	–	–
Cc1ccc2cc3cc(C(=O)NCc4ccco4)oc3nc2c1	–	–	–	–	–	–
CCOC(=O)c1cnc2c(OC)cccc2c1N1CCN(c2ccc(OC)cc2)CC1	67	–	–	73	–	–
Cc1cc(OCC(=O)Nc2ccccc2F)nc(C(C)C)n1	–	–	–	–	–	–
COc1cccc(C(=O)N2CCN(C3CCC(c4ccccc4)CC3)CC2)c1OC (stereo not given)	–	94	–	–	54	–
CC1CN(c2oc(Cc3cccc4ccccc34)nc2C#N)CC(C)O1 (stereo not given)	64.2	–	–	59.7	–	–
COc1cccc2cc(NC(=O)C3CCCCC3)c(=O)oc12	–	–	2.4	–	–	–
O=C(CC(Nc1ccccc1Cl)C(=O)OCC(=O)c1cccs1)c1ccccc1 (stereo not given)	65.4	–	–	61.9	–	–
O=C(COc1nc2ccccc2nc1N1CCOCC1)N1CCc2ccccc21	–	–	–	–	–	–
COc1ccc(S(=O)(=O)N2CCCC(C(=O)NCc3ccco3)C2)cc1Cl (stereo not given)	–	–	–	–	–	–
